Source: PubChem BioAssay (NCI)
About 83,000 compounds went through this panel and 20% of them were active in at least one assay; those are over-represented in the sample as a whole.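 Negative percent growth values reflect cell death: -40 means 40% of the cells present at the start died, and -100 means all died.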 Active and inactive are the calls of the source. How the source made its calls: active means growth percent below 10; inactive means the rest.

Assays:
Assay in all cases: NCI-60 one-dose screen, 48 h (100 = growth as untreated, 0 = no growth, -100 = all killed)
Details in all cases: 10 µM unless noted
[1] = test system: SK-MEL-2 melanoma
[2] = test system: EKVX NSCLC
[3] = test system: SN12C renal
[4] = test system: UO-31 renal
[5] = test system: TK-10 renal
[6] = test system: ACHN renal
[7] = test system: CAKI-1 renal
[8] = test system: A498 renal
[9] = test system: CCRF-CEM leukemia
[10] = test system: MOLT-4 leukemia

Measured: growth

COC(=O)[C@]12CC[C@@H](C)[C@H](C)[C@@H]1C1=CC[C@@H]3[C@@]4(C)C(C=O)=C[C@@](C)(COC(=O)c5ccco5)[C@@H]4C(=O)C[C@@]3(C)[C@]1(C)CC2
active: [1] -31.8% | [9] 5.47%
inactive: [2] 38.3% | [3] 42% | [4] 29.7% | [5] 29.7% | [6] 13.4% | [7] 38.8% | [8] 65.5%

COc1ccc(Nc2nnc(SCc3ccccc3F)s2)cc1
inactive: [1] 82.9% | [2] 94.9% | [3] 107% | [4] 78.6% | [5] 123% | [6] 106% | [7] 103% | [8] 91.4% | [9] 76.4% | [10] 94.8%

CCN1CCN(c2nc(C)cc(NCc3cc(Nc4ccnc5cc(Cl)ccc45)ccc3F)n2)CC1
active: [1] -49.7% | [9] -19.4%
inactive: [2] 49.4% | [3] 44% | [4] 17.1% | [5] 28.9% | [6] 16.9% | [7] 68.8% | [8] 15.6%

CS(=O)c1cccc(-c2ccc3nc(N)n(-c4ccc(C(F)(F)F)cc4)c(=O)c3c2)c1 (stereo unspecified)
inactive: [1] 98.2% | [2] 108% | [3] 96.3% | [4] 75.8% | [5] 94.7% | [6] 105% | [7] 96.3% | [8] 107% | [9] 99.7%

C(=N\Nc1ncc(-c2cc3cc4c(cc3o2)OCO4)s1)/c1ccco1
inactive: [1] 90.8% | [2] 59.3% | [3] 38.9% | [5] 50.7% | [6] 11.1% | [8] 71.1% | [9] 17.5%
active: [4] -43.4% | [7] 9.09% | [10] 9.91%

CCCCn1c(=O)c2c(nc3n2CCCN3CCc2ccc(OCC(=O)NCCN(CC)CC)cc2)n(CCCC)c1=O
inactive: [1] 73.8% | [2] 70.5% | [3] 64.6% | [4] 43.2% | [5] 71.7% | [6] 78.3% | [7] 77.6% | [9] 24.6%
active: [8] 1.86%

COCCN(C(=O)c1ccc(F)cc1F)c1c(N)n(Cc2ccccc2)c(=O)[nH]c1=O
inactive: [1] 98.7% | [2] 109% | [3] 108% | [4] 83.4% | [5] 119% | [6] 103% | [7] 106% | [8] 100% | [9] 94.5% | [10] 98.1%

Cc1nc2c(c(N3CCCc4ccccc43)n1)CCC2
inactive: [1] 43.9% | [2] 86.4% | [3] 31.5% | [4] 29.6% | [5] 57.8% | [6] 18.8% | [7] 20.7%
active: [8] -1.39% | [9] 1.69%

CCOC(=O)c1c(/C=C/C(=O)O)nc2ccccc2c1/C=C/c1ccccc1
inactive: [1] 47.4% | [2] 61.6% | [3] 27.1% | [4] 42.5% | [5] 65.5% | [6] 43.2% | [7] 62.3% | [9] 17.1% | [10] 25.5%
active: [8] 8.83%

COc1ccc(-c2nc3c(c(=O)n2C(C)=O)C(c2ccc(Cl)cc2)c2sc4c(Cl)cccc4c2O3)cc1 (stereo unspecified)
inactive: [2] 24.6%
active: [1] -11.5% | [3] -35.1% | [4] 6.4% | [5] -35.6% | [6] 8.98% | [7] -6.4% | [8] -2.79% | [9] -3.94%

CCCCCCCCCCCCCCCCCCOc1ccc(CC(=O)OCC[N+]2(C)CCCC2)cc1
inactive: [1] 117% | [2] 100% | [3] 97.9% | [4] 92.4% | [5] 98.4% | [6] 96.8% | [7] 84.9% | [8] 116% | [9] 99.1%

O=C(CCCCCCN1CC(=O)N2[C@@H](c3ccccc3Cl)c3[nH]c4ccccc4c3C[C@H]2C1=O)NO
inactive: [1] 70.1% | [2] 82.2% | [3] 70.1% | [4] 55.6% | [5] 68.9% | [6] 81.7% | [7] 71.4% | [8] 73.5% | [9] 17.8%

O=C(NCCNc1cc(-c2cn(-c3ccccc3)nc2-c2cccc(O)c2)ccn1)Nc1ccccc1
inactive: [1] 86.4% | [2] 71.4% | [3] 77.4% | [4] 58.6% | [5] 124% | [6] 88.5% | [7] 80.1% | [8] 80.8% | [9] 79.3%

NCCCNc1nc2ccccc2c2c(=O)c3cccc(Cl)c3sc12
inactive: [1] 99.4% | [2] 31.2% | [3] 21.1% | [5] 58% | [7] 17.1% | [8] 65.2%
active: [4] 3.93% | [6] 7.6% | [9] 2.48% | [10] -23.4%
